# Data from PubChem BioAssay AID540277 (National Center for Advancing Translational Sciences (NCATS), 2011).
# Screen size: about 320,000 compounds; about 55 (0.02%) were called active. Another 3% or so got no clear call; they are omitted. What follows is part of a selection rich in actives, with near analogues and random picks from the rest. Unmarked numbers belong to inactive results. No stated cut-off is given here; in the data, active means potentiation above about 80%; inconclusive means between about 30% and that limit; inactive means weaker than that.
# Biological target: Transient receptor potential cation channel subfamily V member 1 (Homo sapiens) (UniProt Q8NER1)
# Sequence (Q8NER1 whole entry, looked up): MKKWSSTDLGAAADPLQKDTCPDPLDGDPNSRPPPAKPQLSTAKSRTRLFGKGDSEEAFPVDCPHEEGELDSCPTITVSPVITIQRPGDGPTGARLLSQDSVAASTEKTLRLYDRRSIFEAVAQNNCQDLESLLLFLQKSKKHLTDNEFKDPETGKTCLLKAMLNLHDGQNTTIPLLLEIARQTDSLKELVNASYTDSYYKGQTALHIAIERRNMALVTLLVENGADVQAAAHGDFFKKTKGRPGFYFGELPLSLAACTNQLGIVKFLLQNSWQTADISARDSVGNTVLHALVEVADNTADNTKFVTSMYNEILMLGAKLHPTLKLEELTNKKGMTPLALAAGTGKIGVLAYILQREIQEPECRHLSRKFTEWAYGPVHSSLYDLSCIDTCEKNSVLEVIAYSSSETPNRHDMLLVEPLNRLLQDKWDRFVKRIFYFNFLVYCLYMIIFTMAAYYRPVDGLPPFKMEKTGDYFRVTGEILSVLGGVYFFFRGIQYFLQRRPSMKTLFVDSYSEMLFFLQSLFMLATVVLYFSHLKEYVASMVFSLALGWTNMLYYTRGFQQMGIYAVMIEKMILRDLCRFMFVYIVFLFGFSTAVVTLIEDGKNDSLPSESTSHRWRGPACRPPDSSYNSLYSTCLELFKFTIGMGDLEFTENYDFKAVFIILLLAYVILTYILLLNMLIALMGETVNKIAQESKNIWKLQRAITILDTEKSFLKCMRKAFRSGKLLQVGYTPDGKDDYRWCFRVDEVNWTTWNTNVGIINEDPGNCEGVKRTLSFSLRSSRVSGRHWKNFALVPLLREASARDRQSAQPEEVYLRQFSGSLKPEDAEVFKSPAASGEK
# Assay: HTS Assay for Compounds that Act as Potentiators of the Vanilloid Receptor 1; further: 0% is about no effect
# Details: TRPV1-expressing cells, Fluo-8 calcium influx, capsaicin EC20 potentiation; at 8.33 µM; active compounds read high
# Text: The transient receptor potential ion channel, family V, number 1, (TRPV1) is one of the most important molecular transducers of painful stimuli and a potential target for analgesic drug development. Although recent clinical trials with orthosteric antagonists have not produced a successful drug because of a hyperthermia side effect and their tendency to block thermal noxious pain, this ion channel is undeniably well placed in the pain pathway, and the idea of blocking pain signals before they enter the CNS is an excellent concept and of proven efficacy when TRPV1 agonists are used. We propose a new approach involving allosteric modulation to impose an activity-dependent constraint within the context of inflammation and tissue damage that would alter the responsiveness of the channel in a way that an orthosteric vanilloid antagonist cannot achieve. We believe that the allosteric modulator approach has not been explored for this target. The main goal of this proposal is to identify additional, new, potent allosteric modulators of TRPV1 that can be used to investigate TRPV1 function. Our recent report provides evidence of proof of concept, but the compounds are just at the edge of utility in terms of potency. […] The question of whether they can be used as analgesic agents is complex, but if suitable compounds are identified then testing for analgesic properties will be conducted. NIH Chemical Genomics Center [NCGC] NIH Molecular Libraries Probe Centers Network [MLPCN] MLPCN Grant: MH089480-1A1 Assay Submitter (PI): Michael Iadarola, National Institute of Dental and Cranofacial Research
# Upon TRPV1 activation in TRPV1 cells, the channel opens and extracellular cations flow through the channel into the cytosol. A calcium binding dye (Fluo-8) becomes fluorescent when bound to calcium. This dye is pre-loaded into cells and is used as a marker for calcium influx. The amount of accumulated calcium is precisely quantified using the FDSS kinetic reader and the calcium dye. For the HTS assay, freshly prepared cells are plated at a density of 2000/well in 3 ul medium in 1536-well plates and cultured overnight at 35.5C. Cells will be loaded with 1 ul of the homogeneous calcium dye (ABD Bioquest) at room temperature for 40 to 90 minutes. Plates will be loaded into the FDSS kinetic reader and a 1 sec / cycle for 10 second baseline signal will be measured. Compound library will then be added with a pintool at 23 nl and measured kinetically for 3 minutes. This portion of the read is considered the agonist portion of the screen. Following the 3 minutes of incubation, an on board pipettor will deliver 1 ul of capsaicin for a final concentration equal to the EC20. Signal will be measured kinetically for an additional 2 minutes. This portion of the read is considered the allosteric enhancer portion of the screen. The FDSS reader has a standard filter set capable of measuring calcium bound Fluo-8 (ex=480 and em=520 nm).
row,Structure (SMILES),potentiation
1,COc1ccc(-c2sc3ccc(OC)cc3c2C#Cc2ccccn2)cc1,-1.97%
2,CCN(CC(=O)Nc1ccc(OC)cc1)C(=O)c1ccc(Cl)c(S(=O)(=O)N2CCCC2)c1,0.452%
3,CCN(CC(=O)Nc1c(F)cccc1F)C(=O)c1ccc(-c2ccc(C(C)=O)cc2)o1,-3.51%
4,CCC(C(=O)N1CCN(S(=O)(=O)c2sc(C(=O)O)c(C)c2C(=O)O)CC1)c1ccccc1 (stereo not drawn),-6.07%
5,CCOc1ccc(S(=O)(=O)N2CCCCC2)cc1NC(=O)CN1CCCC1c1cccs1 (stereo not drawn),-19.8%
6,O=C(NCC1CCCO1)c1cc2c(s1)CCCC2 (stereo not drawn),-3.61%
7,O=C(Nc1ccc2c(c1)OCCO2)C1CCCC1,-1.56%
8,O=C(Nc1ccccn1)C1CCN(S(=O)(=O)c2ccc3c(c2)OCCO3)CC1,1.92%
9,NS(=O)(=O)c1ccc(CNC(=O)c2cccc(S(=O)(=O)N3CCc4ccccc43)c2)cc1,23.8%
10,O=C(COc1ccccc1Cl)N1N=C(c2cccs2)CC1c1ccco1 (stereo not drawn),-9.15%
11,O=C(NCCN1CCOCC1)c1cccc(S(=O)(=O)Nc2ccc(F)cc2)c1,6.45%
12,O=S(=O)(Nc1ccc2nc(N3CCOCC3)sc2c1)c1ccccc1,15.8%
13,COc1ccc(S(=O)(=O)N2CCN(c3ccc(F)cc3)CC2)cc1-c1noc(C)n1,-6.85%
14,Cc1noc(C)c1C(=O)NCC1COc2ccccc2O1 (stereo not drawn),-2.08%
15,O=C(CN1CCCCC1)NC(=O)Nc1ccccc1F,-35.8%
16,CCN(CC(=O)NCc1cccs1)C(=O)/C=C/c1ccc(C)cc1,-0.0424%
17,O=C(COC(=O)c1ccccc1)c1ccc2c(c1)OCCO2,3.76%
18,COc1ccccc1CNC(=O)COC(=O)c1sc(C)nc1C,1.52%
19,CC(C)n1ncc2c(C(=O)Nc3ccc(CC#N)cc3)cc(C3CC3)nc21,-24.2%
20,O=S(=O)(NCc1ccccc1Br)c1ccccc1Br,5.51%

row,Structure (SMILES),potentiation
1,Cc1cccc(NS(=O)(=O)c2cccc(C(=O)NNC(=O)c3ccccc3O)c2)c1,-12.6%
2,CCC1(C)NC(=O)N(CC(=O)N2CCN(c3cccc(Cl)c3)CC2)C1=O (stereo not drawn),-16.1%
3,N#Cc1ccc(C(=O)OCC(=O)NC(=O)NC2CCCCC2)cc1,22.1%
4,COCCn1c(C)cc(C(=O)CSc2nnc(C3CC3)n2C2CC2)c1C,-2.92%
5,O=C(CN1CCN(S(=O)(=O)c2ccc(Cl)s2)CC1)N1CCCCC1,-6.4%
6,O=C(NCc1ccccc1CN1CCCC1)c1cccc(S(=O)(=O)Nc2ccc(F)cc2)c1,-2.77%
7,CC(=O)N1CCN(S(=O)(=O)c2cccc(C(=O)NC3CCC(C)CC3)c2)CC1 (stereo not drawn),0.313%
8,Cc1cccc(NS(=O)(=O)c2ccc(C)c(C(=O)NCC(c3ccccc3)N(C)C)c2)c1 (stereo not drawn),1.06%
9,COc1ccc(S(=O)(=O)Nc2cccc3cccnc23)c(N)c1,13.6%
10,CC1(C)O[C@@H]2[C@H](O1)[C@@H](COS(=O)(=O)O)O[C@H]2n1cnc2c(=O)[nH]cnc21,8.79%
11,CC1CCCN(C(=O)CN2C(=O)c3ccccc3S2(=O)=O)C1 (stereo not drawn),7.53%
12,CC1CC(=O)Nc2ccccc2N1C(=O)COc1ccc2cc(Br)ccc2c1 (stereo not drawn),-0.32%
13,COc1ccc(C(=O)OCC(=O)c2cc(C)n(CC3CCCO3)c2C)cc1[N+](=O)[O-] (stereo not drawn),9.08%
14,COc1ccccc1C(=O)Nc1ccc(C)c(S(=O)(=O)N2CCCCC2)c1,-33.7%
15,COc1cccc(NC(=O)CN(C)CC(=O)c2c(N)n(Cc3ccccc3)c(=O)n(C)c2=O)c1,23.5%
16,CCNC(=O)N1CCN(S(=O)(=O)c2ccc3c(c2)OCCCO3)CC1,4.26%
17,COc1ccc(NC(=O)CN(C)C(=O)c2cc(C3CC3)nn2-c2ccccc2)cc1,14.7%
18,O=c1ccc(S(=O)(=O)N2CCCC2)cn1Cc1nc(-c2ccccc2)no1,-29.3%
19,O=C(COC(=O)Cc1ccccc1F)NCCc1ccccc1,-16%
20,Cc1ccc(C(=O)Nc2ccn(C)n2)cc1,6.57%

row,Structure (SMILES),potentiation
1,O=C(O)c1ccccc1N=N/C(=N/Nc1cc(S(=O)(=O)O)ccc1O)c1ccccc1,1.2%
2,COc1ccccc1NC(=O)COC(=O)COc1ccccc1F,3.99%
3,COCC(C)NC(=O)COc1nncc2ccccc12 (stereo not drawn),80.9% (active)
4,COC(=O)C(C)NC(=O)COc1ccc2ccccc2c1 (stereo not drawn),3.51%
5,CN(c1ccccc1)S(=O)(=O)c1cccc(NC(=O)Cc2ccc(Cl)cc2)c1,-2.65%
6,CN(C)S(=O)(=O)c1cccc(NC(=O)COc2ccc3ccccc3c2)c1,2.88%
7,CC1CC1C(=O)OCC(=O)Nc1cccc(F)c1 (stereo not drawn),-20.7%
8,Cc1ccc(C(=O)NNC(=O)c2ccc3c(c2)OCCO3)cc1,9.22%
9,Cc1noc(C)c1COc1ccc(C(=O)NCCOc2ccccc2)cc1,-13.4%
10,Cc1ccc(NC(=O)Cn2c(C)csc2=O)cc1,15%
11,CC(C)(C)C(=O)CSc1ccc(S(=O)(=O)N2CCCC2)cn1,5.19%
12,COc1cccc(NC(=O)COC(=O)/C=C/c2ccco2)c1,11%
13,O=C(COC(=O)CNC(=O)C1CCCCC1)NCc1ccccc1,-6.14%
14,CCN(CC)S(=O)(=O)c1ccc(OC)c(NC(=O)CCc2c(C)noc2C)c1,-15%
15,CCOc1cccc2cc(C(=O)OCC(=O)Nc3c(C)cccc3CC)c(=O)oc12,-5.16%
16,O=C(O[C@@H]1[C@H](Cc2ccccc2)NS(=O)(=O)[C@H]2C[C@@H]3C=C[C@]12O3)c1ccccc1Br,3.92%
17,O=S(=O)(NCCc1ccccn1)c1cc(Cl)cc(Cl)c1O,2.4%
18,COC(=O)c1ccc(-c2c(-c3ccccc3)ncc3cc(OC)c(OC)cc23)cc1,-0.0919%
